Bioassay records deposited in PubChem by National Center for Advancing Translational Sciences (NCATS).
This is a sample that favours compounds with a hit; in the whole collection about 19% have one here.
KB-V1 MDR tox: kills drug-selected multidrug resistant KB-V1 cells. KB-V1 MDR cells viability, CellTiter-Glo, 72 h. Potency, µM (highest dose often 46.1 µM), hits mostly cytotoxic. 400,000 compounds, 3.4% hits; further: nearly all actives have a fitted effect of over 60% in size
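Compound-treated KB-V1 multidrug-resistant cells, 72 h, 37 degrees C; viability by CellTiter-Glo. Fitted qHTS curves give the values.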
KB-3-1 cytotox: KB-3-1 parental cell cytotoxicity; KB-3-1 viability, CellTiter-Glo ATP luminescence, 72 h; AID 1347075; Potency, µM (doses to about 46.1 µM), hits mostly cytotoxic; 400,000 compounds, 1.4% hits; further: nearly all actives have a fitted effect of over 60% in size
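Screening of KB-3-1 cells (DMEM, 10% FBS, phenol-red free) ran from lowest to highest compound concentration; after 72 h at 37 °C viability was read luminescently and curves fitted.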
DT40 TDP1 CPT: growth inhibition of DT40 Tdp1-/-;hTDP1 cells with camptothecin (screen for TDP1 inhibitors). 420,000 compounds, 12% hits. Potency, µM (highest dose often 46.2 µM), for inactives: at the top dose activity change, negative = growth inhibition, actives largely listed as inhibitors. AID 686979. chicken DT40 Tdp1-/-;hTDP1 cells + 20 nM CPT, ATP luminescence, 48 h; further: nearly all actives have a fitted effect of over 55% in size
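Cell growth measured by CellTiter-Glo luminescence after a minimum 48 h, 37 C compound exposure with 20 nM CPT in Tdp1-knockout DT40 cells stably expressing hTDP1, seeded 400/well; qHTS titration format.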
HT1080 IDH1KD tx: toxicity to HT-1080 IDH1 knockdown cells (counter line); HT-1080 IDH1 knockdown viability, ATP luminescence, 48 h; Potency, µM (highest dose often 46.1 µM), for inactives: at the highest dose activity, negative = toxicity, usual class: cytotoxic; 360,000 compounds, 2% hits; AID 686971;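 further: 0% = DMSO wells and -100% = cell-free medium wells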
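Assay cells: HT-1080 with IDH1 knockdown, 750 per well, RPMI/5% FBS. Exposure: 48 h at 37 °C following 2 h pre-incubation. Read: CellTiter-Glo luminescence; fitted concentration-response, curve class assigned.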
TDP1 cell noCPT: qHTS for Inhibitors of human tyrosyl-DNA phosphodiesterase 1 (TDP1): qHTS in cells in absence of CPT; Potency, µM (titrated, usually from 46.2 µM), for the others: top-dose activity change, negative = growth inhibition, hits mostly inhibitors; DT40 Tdp1-/- hTDP1 cells, no CPT, ATP luminescence, 48 h; AID 686978, 2013; 420,000 compounds, 15% hits; further: nearly all actives have a fitted effect of over 55% in size
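Luminescent ATP content (CellTiter-Glo) served as the growth readout. Knockout chicken DT40 cells expressing human TDP1 were exposed to compounds without camptothecin for a minimum 48 hr at 37 °C.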
HT1080-NT tox: kills 2HG-producing HT-1080-NT fibrosarcoma cells. HT-1080-NT fibrosarcoma viability, CellTiter-Glo ATP luminescence, 48 h. Potency, µM (top dose mostly 46.1 µM), without a hit: at the highest dose activity, negative = less viability, most hits filed as cytotoxic. 360,000 compounds, 1.6% hits. AID 686970;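 further: NT is the 2HG producing partner of a matched IDH1 knockdown line; 0% = DMSO-treated cells and -100% = media-only wells without cells; nearly all actives have a fitted effect of over 55% in size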
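Compounds were tested in concentration-response format on HT-1080-NT cells for 48 hours at 37 degrees C. Cell viability came from CellTiter-Glo luminescence; curves were classified by r2, response magnitude and activity.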
The depositor's hits bear a star; i = inactive; ? = inconclusive; / = no result given. The call rests on the fitted dose curve; in most records, active means well fitted curve in the direction sought with a large enough effect; inconclusive means small, poorly fitted or top-dose-only effect, or another doubt; inactive means no such curve, though single readings can be large; an effect the other way counts as inactive or inconclusive. Unless noted, on the % scale 0 is the no-effect control and ±100 the full control effect; potency means the concentration at half of the fitted maximal effect.

SMILES | KB-V1 MDR tox | KB-3-1 cytotox | DT40 TDP1 CPT | HT1080 IDH1KD tx | TDP1 cell noCPT | HT1080-NT tox
O=C(Nc1ccncc1)c1sc2ccccc2c1Cl | 8.2µM* | i | ? | 0% | 18µM* | 12%
COC(=O)C[C@@H]1CC[C@H](NC(=O)Nc2cccc(F)c2)[C@@H](CO)O1 | i | i | 4% | 17% | 6% | 20%
CC(C)(C)n1nnnc1C(c1cccnc1)N(Cc1ccccc1)Cc1ccco1 (centres undefined) | ? | i | ? | 5% | ? | 11%
CCN1CCc2c(sc(NC(=O)Cc3ccccc3)c2C(=O)OC)C1 | i | i | 12µM* | -14% | ? | -10%
Cc1ccc(NC(=O)N2CC3CCCN3c3ccccc32)c(C)c1 (centres undefined) | i | i | 23µM* | / | 18µM* | /
S=C(NNc1ccnc2cc(Cl)ccc12)Nc1ccccc1Cl | ? | 23µM* | 4.1µM* | ? | 2.6µM* | ?
Cc1ccc2c(CC(=O)Nc3cccc(C(F)(F)F)c3)coc2c1 | i | i | 16µM* | / | ? | /
COc1ccccc1CNC(=O)CCc1c(C)nn(-c2ccc(N3CCCCC3)nn2)c1C | / | / | ? | / | 26µM* | /
CCn1c(SCC(=O)NC2CCCCC2C)nnc1-c1ccc(OC)cc1 (centres undefined) | 2.6µM* | i | ? | 2% | -24% | 8%
CCOC(=O)c1cccc(NC(=O)c2cc(CN3CCOCC3)on2)c1 | i | i | 2% | / | 2% | /
CC1(C(=O)N2CCC(CC3CC(c4ccc(Cl)cc4)=NO3)(C(=O)NCC3CCCCC3)CC2)CC1 (centres undefined) | i | i | ? | -10% | ? | 1%
Cc1cnc(-n2ncc(C(=O)NCC(C)(C)N3CCOCC3)c2C(C)C)nc1-c1ccc(F)cc1 | / | / | 5% | / | -5% | /
O=C(Nc1cccc(C(=O)Nc2ccc(Cl)cn2)c1)c1ccccc1 | i | i | ? | 3% | -18% | -2%
CCCS(=O)(=O)NCCc1csc2nc(-c3ccc(C)cc3)nn12 | / | / | ? | / | 23µM* | /
COc1ccc(C2Nc3ccccc3C(=O)N2Cc2ccco2)cc1COc1ccc(NC(C)=O)cc1 (centres undefined) | i | i | ? | -24% | 11µM* | 0%
CNS(=O)(=O)c1cn(CC(=O)Nc2ccc(OC)c(Cl)c2)cc1S(=O)(=O)NC | i | i | 0% | / | -9% | /
CCN(CC)C(=O)/C(=C/c1cccc([N+](=O)[O-])c1)NC(=O)c1ccco1 | i | i | -26% | -3% | ? | -6%
CCCOc1cccc(C(=O)Nc2cccc(-c3nc4ncccc4o3)c2C)c1 | ? | i | / | / | / | /
C=Cc1ccc(CN2C(=O)c3ccccc3Sc3ccc(C(=O)OCc4ccco4)cc32)cc1 | ? | i | / | / | / | /
Cc1ccc(S(=O)(=O)N(CC(=O)NCc2ccncc2)Cc2ccc(F)cc2)cc1 | ? | i | ? | 14% | ? | 6%
Cc1cccc(C)c1NC(=O)CSc1nnc(-c2ccco2)c(-c2ccco2)n1 | i | i | -11% | -11% | -23% | 10%
Cn1c(=O)[nH]c(=O)c2c1nc(NCCN)n2CCOc1ccccc1 | i | i | ? | 22% | 13µM* | 6%
Cc1cc2oc(C(=O)Nc3sc4c(c3C(=O)NCc3ccccc3)CCCC4)cc(=O)c2cc1C | i | i | 3% | / | 1% | /
O=C(N/N=C/C1CC=CCC1)c1cc2ccccc2cc1O (centres undefined) | i | i | 10% | 18µM* | -16% | ?
CC(c1ccccc1)n1c(SCC(=O)N2CC(=O)Nc3ccccc32)nc2ccccc2c1=O (centres undefined) | ? | ? | 26µM* | -14% | 21µM* | -14%
SMILES | KB-V1 MDR tox | KB-3-1 cytotox | DT40 TDP1 CPT | HT1080 IDH1KD tx | TDP1 cell noCPT | HT1080-NT tox
C=CCC[C@@H](Cc1ccc(F)cc1)C(=O)OC[C@@H](Cc1c[nH]c2ccccc12)NC(=O)[C@H](CC=C)CC(=O)N(CCO)Cc1ccccc1 | 21µM* | ? | 21µM* | ? | ? | 16µM*
CC(C)(C)c1ccc(-c2nc(-c3ccncc3)no2)cc1 | 16µM* | ? | ? | ? | 16µM* | -4%
CCOCCCNC(=O)c1cc2cc3cc(OC)ccc3nc2o1 | i | i | 16µM* | 0% | -29% | 5%
Cc1nc2ccccc2c2oc(C(=O)NCC3COc4ccccc4O3)cc12 (centres undefined) | i | i | 21µM* | -15% | 12µM* | -17%
CCN(Cc1ccccc1)C(=O)COc1cc(=O)n(CC)c2ccccc12 | ? | i | ? | 1% | 21µM* | 3%
CCOCCCNC(=O)CCCn1nc(C)n2c(cc3sccc32)c1=O | i | i | -20% | 4% | -10% | -1%
O=C(CSc1ccc(-c2ccc(Cl)cc2)nn1)NC1CCCC1 | / | / | -18% | 17% | -17% | 7%
COc1ccc(CCNC(=O)c2cnc3sc(N4CCC(C)CC4)nn3c2=O)cc1OC | i | i | 2.6µM* | / | 3.7µM* | /
CCCCOc1ccc(N(CC(=O)NCCOC)C(=O)CCC(=O)Nc2ccccn2)cc1 | i | i | -9% | -17% | -5% | 0%
Cc1c2cnccc2c(C)c2c1oc1ccccc12 | 12µM* | ? | ? | 6% | 23µM* | -2%
CCN(c1cccc(C)c1)S(=O)(=O)c1cc2c(cc1C)n(C)c(=O)c(=O)n2C | ? | i | -5% | / | -22% | /
O=C(CSC1=NCCS1)Nc1cccc2ccccc12 | i | i | ? | 8% | 16µM* | 10%
Cc1nc2c(-c3ccccc3)c(C)nn2c(C)c1CCC(=O)N1CCN(c2ccccc2)CC1 | i | i | -3% | / | ? | /
Cc1ccc(S(=O)(=O)Nc2ccc(S(=O)(=O)Nc3nccs3)cc2)c([N+](=O)[O-])c1 | ? | i | ? | -2% | ? | 3%
Cc1ccc(-c2nn3c(C)nnc3c3ccccc23)cc1S(=O)(=O)NCc1ccco1 | 15µM* | i | 15µM* | -5% | ? | -1%
O=C1CC(SC(=NCc2ccc3c(c2)OCO3)Nc2ccccc2)C(=O)N1c1ccccc1 (centres undefined) | i | i | ? | -9% | ? | -1%
COc1c2c(cc3oc(CO[C@@H]4O[C@H](CO)[C@@H](O)[C@H](O)[C@H]4O)cc(=O)c13)O[C@H](C(C)(C)O)C2 | i | i | 1% | 11% | -11% | -3%
COc1ccc(CN2C(=O)CCC2(C)c2nnnn2-c2ccc3c(c2)OCCO3)cc1OC (centres undefined) | i | i | -10% | 11% | -7% | 7%
Cc1ccc(NC(=S)N=Nc2c(O)[nH]c3ccccc23)cc1 | ? | ? | 6.5µM* | ? | 7.3µM* | ?
Cn1nc(-c2ccc(Cl)cc2)c2cc(C(=O)NC3CC3)sc21 | ? | i | ? | -9% | ? | -7%
